Screening results from PubChem.
Tg IFNy HTS: T. gondii growth inhibition under IFN-gamma. hit rate 3.8% among 69,000. Toxoplasma gondii growth in IFN-gamma-treated host cells; active compounds read low. activity change, negative = inhibition, % (test concentration not listed); in the data active means activity change below about -70%, passing the limit was not always enough;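 further: host cells are HeLa cells infected with Toxoplasma gondii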
Numbers stand for hits; ! = repeats disagree. Shown is part of a subset that was picked to be rich in hits.

How did COc1ccccc1-c1ccc2c(c1)[C@@H]1[C@@H](CCN1S(=O)(=O)c1ccc(C)cc1)[C@H](CO)N2 do in these assays?
Tg IFNy HTS: -78

Results for CC(C)n1c(/C=C/[C@@H](O)C[C@@H](O)CC(=O)O)c(-c2ccc(F)cc2)c2ccccc21 ?
Tg IFNy HTS: -77.8!

How did C[C@H](CO)N1C[C@H](C)[C@H](CN(C)S(=O)(=O)c2ccc(Cl)cc2)Oc2c(NC(=O)Nc3ccc(F)cc3)cccc2C1=O do in these assays?
Tg IFNy HTS: -81

What do the screens show for `C=CCN1C(=O)CCC12CCCN(Cc1cnn(C)c1)CC2` (configuration not stated)?
Tg IFNy HTS: inactive

Results for Cc1cc(NCCN2CCNC2=O)nc(-c2ccccc2)n1 ?
Tg IFNy HTS: inactive

What do the screens show for `O=C1NCC2(CCC(C(=O)Nc3nccs3)CC2)Oc2ccc(Cl)cc21` (configuration not stated)?
Tg IFNy HTS: inactive

How did CC(C)(C)OC(=O)N1CCC(CC2(C(N)=O)CCCN2)CC1 (configuration not stated) do in these assays?
Tg IFNy HTS: inactive

What do the screens show for `Cc1cc(C)n(CCCN(C)Cc2cnn(-c3ccc(Cl)cc3)c2)n1`?
Tg IFNy HTS: inactive

Results for S=C(NCc1csc2ccccc12)c1ccccc1 ?
Tg IFNy HTS: -78

Results for CSc1cccc(NC(=O)N2CCCCC2CCN2CCCC2=O)c1 (configuration not stated) ?
Tg IFNy HTS: inactive

What do the screens show for `CCn1cnc(NC(=O)N(C)Cc2cccc3ncccc23)n1`?
Tg IFNy HTS: inactive

What do the screens show for `CC(NC(=O)c1c(O)c2cccnc2n(-c2ccccc2)c1=O)c1ccccc1` (configuration not stated)?
Tg IFNy HTS: inactive

Results for COc1ccc(-c2cc(=O)c3ccc(O)cc3o2)cc1 ?
Tg IFNy HTS: inactive

How did CN1CCN(c2ncnc3ccc(-c4cccc5[nH]ccc45)cc23)CC1 do in these assays?
Tg IFNy HTS: -76.0

What do the screens show for `Cc1nnc(SCC(=O)N2CCC(O)(c3cccnc3F)CC2)s1`?
Tg IFNy HTS: inactive

How did O=c1cc(-c2ccccc2)oc2c(O)c(O)ccc12 do in these assays?
Tg IFNy HTS: -92

How did CCCCCCCC(=O)OCC(=O)[C@@]1(O)CC[C@H]2[C@@H]3CCC4=CC(=O)CC[C@]4(C)[C@H]3[C@@H](O)C[C@@]21C do in these assays?
Tg IFNy HTS: inactive

How did Cc1oc(-c2ccc(NC(=O)c3cc(F)cc(F)c3)cc2)nc1Cn1cccn1 do in these assays?
Tg IFNy HTS: inactive

How did CCNC(=O)/C=C/c1cccc(Br)c1 do in these assays?
Tg IFNy HTS: inactive

Results for COc1cccc(-c2nc3c(s2)CN(S(=O)(=O)c2ccc(C)cc2)CC3)c1 ?
Tg IFNy HTS: inactive

What do the screens show for `CN(Cc1ccc(Oc2ccccc2)cc1)Cc1cc2n(n1)CCNC2`?
Tg IFNy HTS: inactive

How did CC(C)Nc1n[nH]c2nc(C3CCN(C(=O)C(C)C)CC3)cc(C(F)(F)F)c12 do in these assays?
Tg IFNy HTS: inactive

Results for O=C(c1ccncc1)N1CCc2c([nH]c3ccccc23)C1c1ccccc1 (configuration not stated) ?
Tg IFNy HTS: inactive

Results for O=C(O)CC1(CC(=O)Nc2ccc(OC(F)(F)F)cc2)CCCC1 ?
Tg IFNy HTS: inactive

What do the screens show for `Cc1cnc(SCC2CCCO2)nc1C1CCCN(C(=O)Cc2ccc3c(c2)OCO3)C1` (configuration not stated)?
Tg IFNy HTS: inactive

How did Cc1cc(C)c(Cn2nc(C(C)(C)C)cc2C(=O)NN2CCOCC2)c(C)c1 do in these assays?
Tg IFNy HTS: inactive

What do the screens show for `CCc1ccc(-c2nccn2Cc2c(C)nn(CC)c2C)nc1`?
Tg IFNy HTS: inactive

How did O=C(Nc1ccc(-c2nc(-c3cccc(Br)c3)co2)cc1)Nc1cccc(F)c1 do in these assays?
Tg IFNy HTS: inactive

What do the screens show for `O=C(Nc1ccccc1C(=O)NCc1cccnc1)c1cc2ccccc2o1`?
Tg IFNy HTS: inactive

What do the screens show for `Cc1oc(C(=O)N2CCc3sccc3C2c2ccccc2)cc1CN1CCOCC1` (configuration not stated)?
Tg IFNy HTS: inactive

How did CSCCNC(=O)Nc1ccc(Cl)cc1 do in these assays?
Tg IFNy HTS: inactive

How did O=C(Nc1cccc(F)c1)C1CCC2(CN(C(=O)CCO)C2)O1 (configuration not stated) do in these assays?
Tg IFNy HTS: inactive

What do the screens show for `Cn1c(CNC(=O)C2CCC2)nc2c1CN(C(=O)c1ccc(C(F)(F)F)s1)CC2`?
Tg IFNy HTS: inactive

What do the screens show for `Cc1cccc(-c2nnc(-c3nc(NCc4ccc(F)cc4)c4ccccc4n3)o2)c1`?
Tg IFNy HTS: inactive

How did Cc1nn(C(=O)Nc2cccc(Cl)c2)c(C)c1Cc1csc2ccc(Cl)cc12 do in these assays?
Tg IFNy HTS: -85

Results for COc1ccc(C(=O)CC(=O)O)c2c1C=CC(C)(C)O2 ?
Tg IFNy HTS: inactive

How did Cc1cc(C)n(-c2ncc(S(=O)(=O)C(C)(C)C)c(N)n2)n1 do in these assays?
Tg IFNy HTS: inactive

How did CC(C)N(C)Cc1nnc2n1CCN(CCO)C2 do in these assays?
Tg IFNy HTS: inactive

How did COc1cc([C@@H]2c3cc4c(cc3C(O[C@@H]3O[C@@H]5CO[C@@H](c6cccs6)OC5[C@H](O)[C@H]3O)C3COC(=O)[C@@H]32)OCO4)cc(OC)c1O (some centres not stated) do in these assays?
Tg IFNy HTS: -80.4

What do the screens show for `O=C(CCC1CCCO1)NCCc1nc(-c2ccc(Cl)cc2)cs1` (configuration not stated)?
Tg IFNy HTS: inactive
